Results published in PubChem BioAssay (EPA / NIEHS).
The source made the active and inactive calls. Rule for the calls: active = hit-call score of the fitted dose curve at least 0.9, where 1 is the maximum; inactive = score below 0.9.

Tests used:
[1] = ATG_GLI_CIS: Attagene CIS-FACTORIAL HepG2 Assay for human Zinc Finger Protein GLI1 (AID 2282945); settings: HepG2, Attagene cis-factorial reporter mRNA, GLI element; actives raise or lower the signal
Outline: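 Bidirectional curve fits relative to DMSO, using reporter mRNA levels from RT-PCR plus capillary electrophoresis. Cells were HepG2 transiently carrying cis-regulated reporter constructs, harvested 24 h after dosing.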

[2] = ATG_ISRE_CIS: Attagene CIS-FACTORIAL HepG2 Assay for human Interferon Regulatory Factor 1 (IRF1) binding to an Interferon-Stimulated Response Element (ISRE) (AID 2282948); settings: HepG2 ISRE cis-reporter (Attagene), mRNA transcription readout; actives raise or lower the signal
Outline: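 Read-out: fluorescent RT-PCR products resolved by capillary electrophoresis, reporting endogenous transcription factor activity via ISRE-driven reporter mRNA in transfected HepG2 cells dosed for 24 h; gain or loss fitted relative to DMSO.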

[3] = ATG_M_32_CIS: Attagene CIS-FACTORIAL HepG2 Assay for M32 Transcription Factor (Internal Marker) (AID 2282949); settings: HepG2 Attagene cis-factorial M32 reporter, mRNA; actives raise or lower the signal;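 note: background control marker of the multiplexed CIS panel rather than a real target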
Outline: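 Using DMSO as baseline, bidirectional curve fits were applied to reporter mRNA signals. These came from transiently transfected HepG2 cells exposed for 24 h, with RNA analysed by RT-PCR, FAM primer extension, HpaI digestion and CE.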

[4] = ATG_M_06_CIS: Attagene CIS-FACTORIAL HepG2 Assay for M06 Transcription Factor (Internal Marker) (AID 2282950); settings: HepG2 Attagene CIS-FACTORIAL M06 internal marker reporter; actives raise or lower the signal
Outline: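 HepG2 liver cells, 24 h exposure. Reporter transcripts from transfected cis-element constructs quantified by RT-PCR/capillary electrophoresis fluorescence. Bidirectional curve fit against DMSO.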

[5] = target: Hypoxia-inducible factor 1-alpha (Homo sapiens) (UniProt Q16665); test: ATG_HIF1a_CIS: Attagene CIS-FACTORIAL HepG2 Assay for human Hypoxia Inducible Factor 1 (HIF1A) (AID 2282951); settings: HepG2 Attagene cis-factorial HIF1a reporter transcription; actives raise or lower the signal
Hypoxia-inducible factor 1-alpha (Homo sapiens), sequence (Q16665 whole entry, looked up): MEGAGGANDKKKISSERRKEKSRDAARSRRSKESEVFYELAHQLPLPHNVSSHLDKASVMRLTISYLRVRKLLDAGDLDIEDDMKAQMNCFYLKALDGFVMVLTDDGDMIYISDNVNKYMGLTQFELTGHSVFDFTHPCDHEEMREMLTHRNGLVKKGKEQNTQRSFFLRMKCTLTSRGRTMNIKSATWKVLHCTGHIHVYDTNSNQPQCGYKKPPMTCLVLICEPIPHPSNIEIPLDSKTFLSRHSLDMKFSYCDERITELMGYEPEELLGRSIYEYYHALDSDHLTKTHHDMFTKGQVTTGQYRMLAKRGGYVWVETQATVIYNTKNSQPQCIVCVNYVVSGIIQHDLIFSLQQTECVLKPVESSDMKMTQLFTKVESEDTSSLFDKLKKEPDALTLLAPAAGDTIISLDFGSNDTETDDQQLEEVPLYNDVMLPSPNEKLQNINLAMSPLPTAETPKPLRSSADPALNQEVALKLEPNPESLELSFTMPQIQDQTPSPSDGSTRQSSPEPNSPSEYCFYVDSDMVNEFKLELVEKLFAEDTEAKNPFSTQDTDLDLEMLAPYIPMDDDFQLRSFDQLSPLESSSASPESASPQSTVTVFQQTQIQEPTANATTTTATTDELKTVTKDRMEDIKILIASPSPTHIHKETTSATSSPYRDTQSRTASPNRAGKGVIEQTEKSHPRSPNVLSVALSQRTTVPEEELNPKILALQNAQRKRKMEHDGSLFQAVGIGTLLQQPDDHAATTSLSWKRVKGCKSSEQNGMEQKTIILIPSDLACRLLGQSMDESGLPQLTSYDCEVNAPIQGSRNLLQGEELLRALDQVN
Outline: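 HepG2 cells transiently transfected with multiplexed cis-promoter reporter units; reporter mRNA read 24 h after dosing by RT-PCR, 6-FAM primer-extension labelling, HpaI digestion and capillary electrophoresis. Bidirectional fit versus DMSO baseline.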

[6] = target: Hepatocyte nuclear factor 6 (Homo sapiens) (UniProt Q9UBC0); test: ATG_HNF6_CIS: Attagene CIS-FACTORIAL HepG2 Assay for human Hepatocyte Nuclear Factor 6 (HNF6) (AID 2282952); settings: HepG2 Attagene cis-factorial HNF6 reporter transcription; actives raise or lower the signal
Hepatocyte nuclear factor 6 (Homo sapiens), sequence (Q9UBC0 whole entry, looked up): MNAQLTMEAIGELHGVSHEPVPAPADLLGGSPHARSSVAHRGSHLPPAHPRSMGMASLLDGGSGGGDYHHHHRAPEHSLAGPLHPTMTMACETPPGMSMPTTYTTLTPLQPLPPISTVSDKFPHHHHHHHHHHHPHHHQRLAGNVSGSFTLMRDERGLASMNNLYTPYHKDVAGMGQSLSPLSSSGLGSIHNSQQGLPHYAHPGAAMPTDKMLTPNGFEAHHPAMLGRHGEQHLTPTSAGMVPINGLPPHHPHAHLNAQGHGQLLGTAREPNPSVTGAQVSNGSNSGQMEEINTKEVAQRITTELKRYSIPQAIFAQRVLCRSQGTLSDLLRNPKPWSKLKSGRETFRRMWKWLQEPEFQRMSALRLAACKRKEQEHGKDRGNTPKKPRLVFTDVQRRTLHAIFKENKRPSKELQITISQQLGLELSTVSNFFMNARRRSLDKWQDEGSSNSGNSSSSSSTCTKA
Outline: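 Activity values derive from bidirectional fitting against DMSO of reporter mRNA levels, measured by capillary electrophoresis of labelled RT-PCR products from HepG2 cells exposed 24 h.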

[7] = target: Heat shock factor protein 1 (Homo sapiens) (UniProt Q00613); test: ATG_HSE_CIS: Attagene CIS-FACTORIAL HepG2 Assay for human Heat Shock Transcription Factor 1 (HSE) (AID 2282953); settings: HepG2 HSE cis-reporter, Attagene RNA transcription; actives raise or lower the signal
Heat shock factor protein 1 (Homo sapiens), sequence (Q00613 whole entry, looked up, the tested form may be a part): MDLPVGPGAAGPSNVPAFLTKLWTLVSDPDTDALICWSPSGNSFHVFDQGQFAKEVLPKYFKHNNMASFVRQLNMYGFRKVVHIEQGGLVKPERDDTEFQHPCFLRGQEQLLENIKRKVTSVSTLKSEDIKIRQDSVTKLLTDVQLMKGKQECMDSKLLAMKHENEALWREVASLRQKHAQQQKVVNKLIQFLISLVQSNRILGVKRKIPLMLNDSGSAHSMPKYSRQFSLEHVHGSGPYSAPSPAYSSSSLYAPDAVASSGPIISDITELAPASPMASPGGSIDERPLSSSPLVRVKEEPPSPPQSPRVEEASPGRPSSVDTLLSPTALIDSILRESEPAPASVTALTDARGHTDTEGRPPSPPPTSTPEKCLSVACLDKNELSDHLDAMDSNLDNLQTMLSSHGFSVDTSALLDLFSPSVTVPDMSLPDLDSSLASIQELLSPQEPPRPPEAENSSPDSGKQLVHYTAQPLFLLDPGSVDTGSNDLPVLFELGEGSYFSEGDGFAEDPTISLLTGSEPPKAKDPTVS
Outline: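 Endogenous transcription factor activity captured via cis-promoter reporter units transfected into HepG2; treatment lasted 24 h. Fluorescence intensity of reporter fragments analysed with bidirectional curve fitting, DMSO baseline.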

[8] = ATG_MRE_CIS: Attagene CIS-FACTORIAL HepG2 Assay for human Metal Responsive Element (MRE) (AID 2282954); settings: HepG2 MRE cis-reporter transcription, Attagene multiplex; actives raise or lower the signal
Outline: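 Multiplexed cis-reporter assay in human HepG2 liver cells, 24 h incubation with test chemical. Reporter transcripts measured by RT-PCR and capillary electrophoresis; values from bidirectional curve fitting versus DMSO.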

[9] = ATG_GRE_CIS: Attagene CIS-FACTORIAL HepG2 Assay for human Glucocorticoid Response Elements (GRE) (AID 2282947); settings: HepG2 GRE cis-reporter, Attagene multiplex mRNA; actives raise or lower the signal
Outline: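 Multiplexed cis-reporter mRNA induction, HepG2, 24 h post-dose. RT-PCR, FAM-labelled, HpaI-digested amplicons by CE. Bidirectional fit vs DMSO.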

| SMILES | outcome [1] | AC50 [2] | outcome [3] | outcome [4] | outcome [5] | outcome [6] | outcome [7] | AC50 [8] | outcome [2] | outcome [8] | outcome [9] |
| --- | --- | --- | --- | --- | --- | --- | --- | --- | --- | --- | --- |
| O=C(C=Cc1ccccc1)OCCc1ccccc1 | inactive | 77.6 µM (active) | inactive | inactive | inactive | inactive | inactive | 40.4 µM (active) | – | – | – |
| CCCCC(CC)COC(=O)/C=C/c1ccc(OC)cc1 (configuration not stated) | inactive | – | inactive | inactive | inactive | inactive | inactive | – | inactive | inactive | – |
| CC(CC(C)C)=NO | inactive | – | inactive | inactive | inactive | – | inactive | – | inactive | inactive | inactive |
| C=Cc1cccc(C)c1 | inactive | – | inactive | inactive | inactive | – | inactive | – | inactive | inactive | inactive |
